Inconclusive results are not listed. Activity calls are given as the source filed them. The call rests on the fitted dose curve; in most records, active means well fitted inhibition curve with a large enough effect; inconclusive means small, poorly fitted or top-dose-only effect; inactive means flat fitted curve, though single readings scatter.

From PubChem BioAssay (NCATS) come the findings set out here.

Common to all, as to assay: qHTS profiling for inhibitors of Plasmodium falciparum proliferation (AID 504749); further: nearly all actives have a fitted effect of over 60% in size
What all share (conditions): P. falciparum in erythrocytes, SYBR Green DNA, 72 h; series mostly up to 28.7 µM
(qHTS replaces the single test concentration by a dilution series.)

Assay [1] has as its system PAD. The essentials: (§1)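 In a 72 h erythrocytic culture (37 C, humidified, 5% CO2) at 2.5% hematocrit and 0.3% starting parasitemia, compounds were tested; SYBR Green I in detergent lysis buffer stained parasite DNA overnight.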
In assay [2] the test system is PC15. The essentials: as §1
Assay [3] relates to PC26. The essentials:
as §1

The subject of assay [4] is SC27B. The essentials: as §1
The test system of assay [5] is TAB109. The essentials:
as §1

Assay [6] relates to TAB113. The essentials: as §1
The subject of assay [7] is TAB165. The gist of the method:
as §1

Assay [8] relates to W2. The gist of the method:
as §1

For assay [9], the system named is P94_40. The gist of the method: as §1
Assay [10] concerns PC49. The essentials: as §1
Potency means the concentration at half of the fitted maximal effect.

`CC#C[C@]1(O)CC[C@H]2[C@@H]3CCC4=CC(=O)CCC4=C3[C@@H](c3ccc(N(C)C)cc3)C[C@@]21C`: the Potency in assay [1] is 10 µM (active); in assay [2], 12.6 µM (active); in [3], 13.5 µM (active); in [4] it was 7.94 µM (active); in assay [5], 11.2 µM (active); in assay [6], 8.91 µM (active). Further, the values for the Potency in assay [7] and in [8] were 6.31 µM (active) and 6.75 µM (active), respectively.
Turning to `NC12CC3CC(CC(C3)C1)C2`, the Potency entry in assay [9], in [1], in assay [3], in assay [10], in [4] and in [5] was “inactive” each time. In addition, the Potency entry in assay [6], in [7] and in [8] was “inactive” in each case.
Consider `Clc1ccc(C(c2ccccc2Cl)C(Cl)Cl)cc1` (stereo unspecified), for which the Potency result in assay [9], in [1], in [2], in assay [10], in assay [4] and in [5] was “inactive” in each case. Further, the Potency result in assay [6] and in [7] was “inactive” throughout.
Consider `O=c1[nH]cc(F)c(=O)[nH]1`, for which the Potency result in assay [10] was “inactive”.
Regarding `CCOC(=O)Nc1ccc(NCc2ccc(F)cc2)nc1N`, the Potency was 10 µM (active) in assay [1]; 19 µM (active) in assay [3]; 10 µM (active) in [4]; 10 µM (active) in assay [5]; 11.2 µM (active) in assay [6]; 10 µM (active) in [7]. Also, the Potency in assay [8] was 3.79 µM (active).
Turning to `CC(COc1ccccc1)N(CCCl)Cc1ccccc1` (stereo unspecified), the Potency result in assay [1], in [2] and in assay [10] was “inactive” throughout. Besides, the Potency in [8] was 6.01 µM (active).
With `CC1(CN2CCC(n3c(=O)[nH]c4ccccc43)CC2)OCc2ccccc2-n2cccc21` (stereo unspecified), the Potency in assay [9] was 10 µM (active); in assay [1], 8.91 µM (active); in [2], 7.94 µM (active); in assay [3] it was 12 µM (active); in assay [4], 10 µM (active); in assay [7] it was 8.91 µM (active). Moreover, the Potency in assay [8] was 7.57 µM (active). For the same compound, the Potency result in assay [10] was “inactive”.
With `CN(C)C(=N)N=C(N)N`, the Potency result in assay [9], in assay [1], in assay [2], in [10], in [4] and in assay [5] was “inactive” each time. Besides, the Potency entry in [6], in assay [7] and in assay [8] was “inactive” each time.
For the compound `COc1ccc(CCN(C)CCCC(C#N)(c2ccc(OC)c(OC)c2)C(C)C)cc1OC` (stereo unspecified), the Potency entry in assay [1], in assay [2], in assay [10], in assay [4], in assay [6] and in assay [7] was “inactive” in each case.
For `O=C1c2c(O)ccc(O)c2C(=O)c2c(NCCNCCO)ccc(NCCNCCO)c21`, the Potency is 1.58 µM (active) in [9]; 2 µM (active) in assay [1]; 6.42 µM (active) in assay [3]; 3.16 µM (active) in [4]; 2.24 µM (active) in [5]; 3.55 µM (active) in assay [6]. Also, the Potency is 2 µM (active) in [7] and 1.81 µM (active) in [8]. Moreover, the Potency result in assay [10] is “inactive”.
Consider `O=C(c1ccc(F)cc1)C1CCN(CCn2c(=O)[nH]c3ccccc3c2=O)CC1`, for which the Potency result in assay [1], in assay [2], in assay [3], in [10], in assay [4] and in assay [5] was “inactive” in each case. The Potency entry in [6] and in [7] was “inactive” each time.
Take `O=C(c1ccc(OCCN2CCCCC2)cc1)c1c(-c2ccc(O)cc2)sc2cc(O)ccc12`: the Potency in assay [9] was 7.94 µM (active); in [4], 8.91 µM (active); in [5], 7.94 µM (active); in assay [6], 5.01 µM (active); in [7] it was 2.82 µM (active); in assay [8] it was 3.01 µM (active).
As for `NCCc1cnc[nH]1`, the Potency entry in [9], in assay [2], in assay [3], in [4], in [5] and in assay [6] was “inactive” in each case. In addition, the Potency entry in [7] and in [8] was “inactive” throughout.
Regarding `Cc1ccc(-c2cc(C(F)(F)F)nn2-c2ccc(S(N)(=O)=O)cc2)cc1`, the Potency in assay [3] is 9.53 µM (active); in assay [8] it was 6.75 µM (active). Besides, the Potency result in [10] was “inactive”.
Regarding `CN(C)CCC=C1c2ccccc2C=Cc2ccccc21`, the Potency in assay [8] was 1.2 µM (active).
With `CC12CC3CC(C)(C1)CC(N)(C3)C2`, the Potency entry in [9], in assay [1], in assay [2], in assay [3], in [4] and in assay [5] was “inactive” each time. Also, the Potency entry in assay [6] and in [7] was “inactive” throughout.
Consider `CC[C@@]1(O)C(=O)OCc2c1cc1n(c2=O)Cc2cc3c(CN(C)C)c(O)ccc3nc2-1`, for which the Potency was 2.82 µM (active) in assay [9]; 6.31 µM (active) in assay [5]; 4.47 µM (active) in assay [6]; 3.55 µM (active) in [7]; 5.36 µM (active) in assay [8]. In addition, the Potency result in assay [2] and in assay [10] was “inactive” throughout.
As to `O=c1c(O)c(-c2ccc(O)c(O)c2)oc2cc(O)cc(O)c12`, the Potency in [1] is 1.78 µM (active); in assay [7], 7.08 µM (active). In addition, the Potency entry in [10] was “inactive”.
In the case of `Nc1c2c(nc3ccccc13)CCCC2`, the Potency in assay [2] was 12.6 µM (active); in [5], 8.91 µM (active). The Potency result in assay [10], in [4] and in assay [6] was “inactive” in each case.
With `CC(C)(Oc1ccc(C2CC2(Cl)Cl)cc1)C(=O)O` (stereo unspecified), the Potency entry in [9], in [1], in assay [3], in assay [10], in assay [4] and in assay [5] was “inactive” in each case. In addition, the Potency result in [6], in assay [7] and in assay [8] was “inactive” throughout.
Take `OCCN1CCN(CCCN2c3ccccc3Sc3ccc(C(F)(F)F)cc32)CC1`: the Potency in [9] was 11.2 µM (active); in assay [1], 7.94 µM (active); in [2], 11.2 µM (active); in assay [3], 6.75 µM (active); in assay [4], 8.91 µM (active); in assay [5], 7.08 µM (active). Also, the Potency in assay [6] was 8.91 µM (active); in assay [7], 12.6 µM (active); in [8], 1.51 µM (active).
Consider `Cn1ccc2cc3c(cc21)CCN3C(=O)Nc1cccnc1`, for which the Potency in [3] is 13.5 µM (active).
As for `CN(C)CCOC(c1ccccc1)c1ccccc1`, the Potency result in assay [1], in assay [10], in assay [4] and in [6] was “inactive” in each case. For the same compound, in assay [8], the Potency is 0.953 µM (active).
Take `CS(=O)(=O)Nc1ccc([N+](=O)[O-])cc1Oc1ccccc1`: the Potency result in [9], in assay [1], in [2], in assay [3], in assay [10] and in assay [4] was “inactive” throughout. Besides, the Potency entry in assay [5], in assay [6], in assay [7] and in assay [8] was “inactive” each time.
In the case of `CN1CCC(=C2c3ccccc3CC(=O)c3sccc32)CC1`, the Potency entry in assay [2] and in assay [10] was “inactive” each time. Further, in assay [8], the Potency was 1.2 µM (active).
As to `CNCCCC12CCC(c3ccccc31)c1ccccc12`, the Potency result in assay [1], in [10], in assay [4], in assay [5] and in assay [6] was “inactive” in each case. In assay [8], the Potency is 6.01 µM (active).
